Results on 31 compounds are retold here after PubChem BioAssay (NCI).

Molecules are shown by their SMILES. About 83,000 compounds went through this panel and 20% of them were active in at least one assay; those are over-represented in the sample as a whole.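 48-hour exposure, single concentration, 96-well plates; percent growth endpoint where 0 means no net growth. Active: below 10.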 A number with no mark means an inactive call. Activity calls are given as the source filed them.

This experiment concerns OVCAR-3 ovarian. In words: NCI-60 one-dose screen, 48 h (100 = growth as untreated, 0 = no growth, -100 = all killed). The conditions noted are these: 10 µM unless noted.
On to `O=C(Nc1ccc(S(=O)(=O)N2CCCCC2)cc1)C(Cl)Cl`, for which the growth was 114%.
For `O=C(c1ccc(Cl)cc1)C1[C@H](c2ccccc2Cl)[C@@H](c2ccccc2)NC12C(=O)Nc1ccccc12` (stereo partly specified), the growth was -15.5% (active).
The value for `O=C(c1ccc(O)cc1)C1[C@H](c2ccc(Cl)cc2)[C@@H](c2ccccc2)NC12C(=O)Nc1ccccc12` (stereo partly specified) was 6.48% (active); that for `Cc1ccc2nc(SCc3ccccc3F)n(-c3ccccc3)c(=O)c2c1` was 115%; that for `CCCCNc1ccc2c3c(cccc13)C(=O)N(NCC(O)COc1ccc3c(C)cc(=O)oc3c1)C2=O` (stereo unspecified) was 87.8%.
Take `c1n[nH]cc1-c1nc2ccc3[nH]ncc3c2c2c1CC1(CC2)COC1`: the growth was 43.8%.
In the case of `CCN1CCN(Cc2ccc(C(=O)Nc3cccc(Nc4ccc5c(OC)cccc5n4)c3)cc2C(F)(F)F)CC1`, the growth is 4.54% (active).
Regarding `O=C(NN1C(=O)/C(=C/C=C/c2ccc([N+](=O)[O-])o2)SC1=S)c1ccc([N+](=O)[O-])cc1`, the growth was -97.1% (active).
The value for `C=CCn1c(O)c(N=Nc2nc(-c3cc4ccccc4oc3=O)cs2)c2ccccc21` was 49.3%.
For `CCCCCCCCCCCCCCCCCC(=O)Nc1ccc(OC)cc1`, the growth was 119%.
For the compound `Cn1cc(-c2cc(N)n3nc(-c4c[nH]c5ccc(Cl)cc45)cc3n2)c2cc(Br)cnc21`, the growth is -81% (active).
The value for `COC(=O)c1ccc(-c2c(-c3ccccc3)c(F)c3oc(C(=O)OC)c(N)c3c2-c2ccccc2)cc1` was 103%.
The value for `COc1ccc(-c2nc3ccccc3n2CC(=O)N=Nc2c(O)[nH]c3ccc(Br)cc23)cc1` was 48.7%; that for `O=C(N/N=C/c1c[nH]c2ccccc12)Nc1ccccc1Cl` was -28.4% (active).
`COc1ccc(CCC2NCCc3c(Br)c4c(c(OC)c32)OCO4)cc1` (stereo unspecified): the growth was 1.09% (active).
Then `CN(C)c1nc(NCCNS(=O)(=O)c2ccc(C(=O)/C=C/c3ccc(Cl)cc3)cc2)nc(N2CCOCC2)n1`, with -9.86% (active); and `COc1ccccc1NC(=O)N/N=C/c1c[nH]c2ccccc12`, with -32.1% (active).
In the case of `O=C1/C(=C/c2cnc(-c3ccccc3)s2)SC(=S)N1Cc1ccc2c(c1)OCO2`, the growth was 97.6%.
Take `N#CC1=C(c2cccs2)Nc2c(c(-c3ccccc3)nn2-c2ccccc2)C12C(=O)Nc1ccccc12` (stereo unspecified): the growth was 12.7%.
In the case of `COc1ccc2[nH]c(=O)cc(-n3ncc(C(=O)/C=C/c4cc(OC)c(OC)c(OC)c4)c3C)c2c1`, the growth was -34.6% (active).
With `C[C@H](NC(=O)c1ccc2c(-c3ccc(C(F)(F)F)cc3)cccc2c1)c1ccccn1`, the growth is 45.6%.
Then `Cn1cc(Nc2ncnc(-c3ccc(N4CCCC4)c(C#N)c3)n2)cn1`, with 81.6%; and `CCCCCCCCc1cccc(CC(=O)Nc2ccc(C)cc2C(=O)O)c1`, with 69.4% [25 µM]; and `O=C1CCC(N2C(=O)c3cccc(NCCCCCC(=O)N4CCN(c5ccc6nc7c(nc6c5C(F)(F)F)C(=O)c5ncccc5C7=O)CC4)c3C2=O)C(=O)N1` (stereo unspecified), with -50.4% (active).
Then `CN1C(=O)/C(=C\C(=O)c2cc3ccccc3oc2=O)c2ccccc21`, with 51.8%; and `Cc1ccc2nc(NC(=O)Nc3cccc(Cl)c3)sc2c1`, with 123%; and `O=C1Nc2ccccc2/C1=C\c1ccc(OCC(=O)c2ccc(Br)cc2)cc1`, with 77.5%.
Take `COc1ccc2[nH]cc(-c3cc(N)n4nc(-c5c[nH]c6ccccc56)cc4n3)c2c1`: the growth is 14.6%.
Take `Cn1cc(-c2cc(N)n3nc(-c4c[nH]c5ccc(Cl)cc45)cc3n2)c2cccnc21`: the growth was -71.3% (active).
Regarding `Cc1ccc(-c2cc(C(=O)N=Nc3c(O)[nH]c4ccc(F)cc34)c3ccccc3n2)cc1`, the growth was 95.3%.
The value for `O=C(NN1C(=O)/C(=C/C=C/c2ccc([N+](=O)[O-])o2)SC1=S)c1ccncc1` was -100% (active).
